The supplement of paper PMC11732987, “Enantioselective OTUD7B fragment discovery through chemoproteomics screening and high-throughput optimisation” (Communications Chemistry, 2025)

Assays:
Test in all cases: log2 ratio of Biotin-Ahx-Ub-VS probe labelling (fragment/DMSO); higher = less target engagement (more negative = stronger competition), active = hit call of the paper (q ≤ 0.05, log2 ratio ≤ -1)
Settings in all cases: compound concentration: 200 uM; treatment time: 3 h
USP19 = target: T1, USP19 (UniProt O94966)
T1 sequence (whole entry): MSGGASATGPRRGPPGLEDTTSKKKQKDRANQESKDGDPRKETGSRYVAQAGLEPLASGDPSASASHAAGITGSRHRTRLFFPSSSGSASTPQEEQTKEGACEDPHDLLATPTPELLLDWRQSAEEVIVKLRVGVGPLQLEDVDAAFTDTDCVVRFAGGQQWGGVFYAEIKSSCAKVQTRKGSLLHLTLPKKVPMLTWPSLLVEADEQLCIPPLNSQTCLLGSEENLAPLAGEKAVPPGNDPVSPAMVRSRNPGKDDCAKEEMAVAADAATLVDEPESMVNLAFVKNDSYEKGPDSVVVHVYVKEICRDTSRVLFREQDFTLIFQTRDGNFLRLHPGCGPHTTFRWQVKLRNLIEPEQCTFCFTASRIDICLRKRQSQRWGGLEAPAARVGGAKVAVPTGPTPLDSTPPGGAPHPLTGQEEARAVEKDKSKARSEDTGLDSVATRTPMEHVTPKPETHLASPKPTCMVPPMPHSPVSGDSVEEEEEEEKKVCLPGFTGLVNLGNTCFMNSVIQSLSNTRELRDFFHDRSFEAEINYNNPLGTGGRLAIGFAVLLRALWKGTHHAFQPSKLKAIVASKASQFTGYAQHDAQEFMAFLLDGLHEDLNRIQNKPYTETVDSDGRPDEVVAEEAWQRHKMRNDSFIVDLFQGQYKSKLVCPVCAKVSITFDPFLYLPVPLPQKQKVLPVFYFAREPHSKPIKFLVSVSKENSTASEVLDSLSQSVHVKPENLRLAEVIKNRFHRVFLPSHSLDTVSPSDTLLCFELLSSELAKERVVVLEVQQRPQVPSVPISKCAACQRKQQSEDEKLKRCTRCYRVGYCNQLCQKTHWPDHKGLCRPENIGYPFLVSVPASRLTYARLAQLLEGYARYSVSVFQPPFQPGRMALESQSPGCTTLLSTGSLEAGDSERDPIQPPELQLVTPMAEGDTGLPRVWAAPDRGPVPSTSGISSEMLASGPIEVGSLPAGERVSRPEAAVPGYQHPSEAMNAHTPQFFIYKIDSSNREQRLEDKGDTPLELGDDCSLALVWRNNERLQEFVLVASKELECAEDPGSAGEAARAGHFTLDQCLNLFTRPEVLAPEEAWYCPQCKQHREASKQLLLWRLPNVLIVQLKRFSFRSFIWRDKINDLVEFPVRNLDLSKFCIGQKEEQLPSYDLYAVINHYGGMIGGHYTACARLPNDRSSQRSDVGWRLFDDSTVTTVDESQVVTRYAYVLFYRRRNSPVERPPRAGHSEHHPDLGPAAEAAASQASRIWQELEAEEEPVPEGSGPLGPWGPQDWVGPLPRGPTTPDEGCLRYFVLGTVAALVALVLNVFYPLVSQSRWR
Outline: (§1)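 HEK293T lysate, 495 µg per sample in Tris/CHAPS/IGEPAL buffer with protease inhibitors, was treated in triplicate with fragment at 200 µM or vehicle for 3 h and then with Biotin-Ahx-Ub-VS at 0.5 µM final for 1 h. Labelled DUBs were NeutrAvidin-enriched, digested with LysC and trypsin, and run by diaPASEF LC-MS/MS. Spectronaut label-free quantities were global-median-normalised, and values are average log2 fragment/vehicle ratios by unpaired t-test on proteins with ≥2 unique peptides.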

USP22 = target: T2, USP22 (UniProt Q9UPT9)
T2 sequence (whole entry): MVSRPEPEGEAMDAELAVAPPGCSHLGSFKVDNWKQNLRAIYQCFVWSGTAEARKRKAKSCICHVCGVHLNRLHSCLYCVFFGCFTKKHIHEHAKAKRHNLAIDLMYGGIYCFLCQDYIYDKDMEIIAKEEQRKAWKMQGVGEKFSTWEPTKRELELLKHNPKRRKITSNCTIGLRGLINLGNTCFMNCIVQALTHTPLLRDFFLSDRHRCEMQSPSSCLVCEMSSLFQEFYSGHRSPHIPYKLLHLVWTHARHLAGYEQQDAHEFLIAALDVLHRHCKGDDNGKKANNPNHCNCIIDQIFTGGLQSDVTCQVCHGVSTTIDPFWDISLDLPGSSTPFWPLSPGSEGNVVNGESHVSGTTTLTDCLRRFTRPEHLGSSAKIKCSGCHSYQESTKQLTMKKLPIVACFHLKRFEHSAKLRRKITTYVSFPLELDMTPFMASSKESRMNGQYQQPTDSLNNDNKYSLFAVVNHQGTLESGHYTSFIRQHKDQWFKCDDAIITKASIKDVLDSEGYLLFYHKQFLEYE
Outline: as §1

USP24 = USP24 (UniProt Q9UPU5)
Sequence of USP24 (Q9UPU5 whole entry): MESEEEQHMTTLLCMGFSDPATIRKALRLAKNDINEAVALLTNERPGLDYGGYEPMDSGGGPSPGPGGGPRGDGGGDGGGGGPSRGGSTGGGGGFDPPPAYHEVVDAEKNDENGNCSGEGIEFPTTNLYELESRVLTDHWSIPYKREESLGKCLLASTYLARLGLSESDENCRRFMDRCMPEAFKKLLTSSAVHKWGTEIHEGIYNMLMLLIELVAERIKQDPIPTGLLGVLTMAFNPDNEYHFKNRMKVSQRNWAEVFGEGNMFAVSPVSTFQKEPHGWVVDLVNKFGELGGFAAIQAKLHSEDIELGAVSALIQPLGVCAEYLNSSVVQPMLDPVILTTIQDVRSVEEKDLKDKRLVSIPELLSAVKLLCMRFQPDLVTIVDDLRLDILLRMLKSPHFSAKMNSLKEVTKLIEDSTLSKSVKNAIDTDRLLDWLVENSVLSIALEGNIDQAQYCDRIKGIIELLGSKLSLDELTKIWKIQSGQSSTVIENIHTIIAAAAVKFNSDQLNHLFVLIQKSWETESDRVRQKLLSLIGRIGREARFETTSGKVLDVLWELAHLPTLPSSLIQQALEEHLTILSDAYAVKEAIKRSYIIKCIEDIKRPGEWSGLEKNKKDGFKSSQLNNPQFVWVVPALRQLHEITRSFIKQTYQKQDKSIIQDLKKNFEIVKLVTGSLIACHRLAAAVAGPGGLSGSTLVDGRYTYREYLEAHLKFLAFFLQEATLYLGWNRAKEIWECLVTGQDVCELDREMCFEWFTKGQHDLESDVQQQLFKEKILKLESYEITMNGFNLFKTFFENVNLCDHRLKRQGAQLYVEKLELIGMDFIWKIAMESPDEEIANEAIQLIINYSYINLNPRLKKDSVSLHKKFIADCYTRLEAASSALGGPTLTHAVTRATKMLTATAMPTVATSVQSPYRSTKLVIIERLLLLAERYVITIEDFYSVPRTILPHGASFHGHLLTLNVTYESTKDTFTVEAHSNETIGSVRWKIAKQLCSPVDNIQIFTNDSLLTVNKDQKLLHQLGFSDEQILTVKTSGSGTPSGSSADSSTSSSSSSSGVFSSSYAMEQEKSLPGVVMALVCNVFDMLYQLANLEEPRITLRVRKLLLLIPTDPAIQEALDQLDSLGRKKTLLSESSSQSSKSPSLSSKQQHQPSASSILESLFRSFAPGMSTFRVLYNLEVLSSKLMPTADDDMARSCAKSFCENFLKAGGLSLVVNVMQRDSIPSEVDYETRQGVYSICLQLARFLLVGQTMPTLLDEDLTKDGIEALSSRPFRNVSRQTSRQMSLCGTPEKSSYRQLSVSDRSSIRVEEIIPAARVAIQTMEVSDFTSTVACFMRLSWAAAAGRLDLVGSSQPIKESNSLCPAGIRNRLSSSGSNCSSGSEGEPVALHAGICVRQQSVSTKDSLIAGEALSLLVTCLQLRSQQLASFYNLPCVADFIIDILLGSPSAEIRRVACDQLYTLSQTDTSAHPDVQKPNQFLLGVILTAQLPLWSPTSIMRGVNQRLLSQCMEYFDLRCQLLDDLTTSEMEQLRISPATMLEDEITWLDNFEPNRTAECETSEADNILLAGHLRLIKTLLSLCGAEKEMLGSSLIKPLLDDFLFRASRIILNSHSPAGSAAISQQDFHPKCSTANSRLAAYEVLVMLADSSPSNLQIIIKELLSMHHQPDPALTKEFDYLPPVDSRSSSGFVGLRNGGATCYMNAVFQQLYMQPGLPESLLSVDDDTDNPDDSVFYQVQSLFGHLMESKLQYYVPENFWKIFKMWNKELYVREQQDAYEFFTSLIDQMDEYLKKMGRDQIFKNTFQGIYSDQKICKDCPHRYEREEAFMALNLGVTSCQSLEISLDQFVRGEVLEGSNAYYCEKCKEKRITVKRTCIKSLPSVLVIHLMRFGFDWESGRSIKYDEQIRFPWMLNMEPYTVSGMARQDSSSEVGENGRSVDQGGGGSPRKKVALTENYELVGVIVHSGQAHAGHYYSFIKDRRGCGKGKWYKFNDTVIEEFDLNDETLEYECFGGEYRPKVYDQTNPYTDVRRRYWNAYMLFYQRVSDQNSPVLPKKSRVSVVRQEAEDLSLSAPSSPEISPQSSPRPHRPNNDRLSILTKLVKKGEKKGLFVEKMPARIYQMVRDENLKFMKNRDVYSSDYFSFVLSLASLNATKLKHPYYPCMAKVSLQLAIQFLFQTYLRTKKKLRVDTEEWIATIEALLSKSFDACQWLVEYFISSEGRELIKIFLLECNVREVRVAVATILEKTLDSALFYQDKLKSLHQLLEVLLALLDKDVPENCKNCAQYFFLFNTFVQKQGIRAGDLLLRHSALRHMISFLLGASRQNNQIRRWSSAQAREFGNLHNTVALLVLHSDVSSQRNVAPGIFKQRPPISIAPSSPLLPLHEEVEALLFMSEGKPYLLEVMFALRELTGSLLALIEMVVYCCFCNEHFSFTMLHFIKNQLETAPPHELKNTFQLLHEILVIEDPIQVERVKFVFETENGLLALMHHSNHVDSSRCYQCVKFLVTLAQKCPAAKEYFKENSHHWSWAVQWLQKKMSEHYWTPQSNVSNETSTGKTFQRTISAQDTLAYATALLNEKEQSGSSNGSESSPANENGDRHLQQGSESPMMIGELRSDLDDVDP
Outline: as §1

USP25 = target: T3, USP25 (UniProt Q9UHP3)
T3 sequence (whole entry): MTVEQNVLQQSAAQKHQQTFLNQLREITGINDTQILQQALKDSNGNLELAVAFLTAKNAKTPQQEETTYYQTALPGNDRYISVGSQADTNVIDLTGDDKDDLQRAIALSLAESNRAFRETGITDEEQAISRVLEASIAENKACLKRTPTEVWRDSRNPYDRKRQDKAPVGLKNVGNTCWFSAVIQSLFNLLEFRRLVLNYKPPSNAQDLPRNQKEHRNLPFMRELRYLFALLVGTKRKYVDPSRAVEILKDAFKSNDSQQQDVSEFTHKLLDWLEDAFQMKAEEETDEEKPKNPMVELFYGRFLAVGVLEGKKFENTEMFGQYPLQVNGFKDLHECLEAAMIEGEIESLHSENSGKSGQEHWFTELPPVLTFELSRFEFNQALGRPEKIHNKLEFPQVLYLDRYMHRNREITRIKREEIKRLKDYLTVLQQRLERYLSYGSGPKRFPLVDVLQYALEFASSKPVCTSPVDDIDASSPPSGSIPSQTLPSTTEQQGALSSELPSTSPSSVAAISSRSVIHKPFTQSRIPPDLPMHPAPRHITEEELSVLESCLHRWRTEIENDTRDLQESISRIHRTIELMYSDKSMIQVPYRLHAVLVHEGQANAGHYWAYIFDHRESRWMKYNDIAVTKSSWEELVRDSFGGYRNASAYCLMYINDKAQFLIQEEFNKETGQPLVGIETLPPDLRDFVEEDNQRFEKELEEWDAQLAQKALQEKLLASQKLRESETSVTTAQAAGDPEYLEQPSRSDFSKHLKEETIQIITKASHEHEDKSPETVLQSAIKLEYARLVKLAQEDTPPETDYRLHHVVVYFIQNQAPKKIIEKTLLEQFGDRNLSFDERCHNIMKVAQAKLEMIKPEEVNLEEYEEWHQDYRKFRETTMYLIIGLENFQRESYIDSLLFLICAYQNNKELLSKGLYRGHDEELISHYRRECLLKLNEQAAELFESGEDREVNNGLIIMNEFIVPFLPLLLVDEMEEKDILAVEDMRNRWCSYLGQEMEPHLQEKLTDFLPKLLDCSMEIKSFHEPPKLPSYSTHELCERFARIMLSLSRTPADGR
Outline: as §1

USP28 = target: T4, USP28 (UniProt Q96RU2)
T4 sequence (whole entry): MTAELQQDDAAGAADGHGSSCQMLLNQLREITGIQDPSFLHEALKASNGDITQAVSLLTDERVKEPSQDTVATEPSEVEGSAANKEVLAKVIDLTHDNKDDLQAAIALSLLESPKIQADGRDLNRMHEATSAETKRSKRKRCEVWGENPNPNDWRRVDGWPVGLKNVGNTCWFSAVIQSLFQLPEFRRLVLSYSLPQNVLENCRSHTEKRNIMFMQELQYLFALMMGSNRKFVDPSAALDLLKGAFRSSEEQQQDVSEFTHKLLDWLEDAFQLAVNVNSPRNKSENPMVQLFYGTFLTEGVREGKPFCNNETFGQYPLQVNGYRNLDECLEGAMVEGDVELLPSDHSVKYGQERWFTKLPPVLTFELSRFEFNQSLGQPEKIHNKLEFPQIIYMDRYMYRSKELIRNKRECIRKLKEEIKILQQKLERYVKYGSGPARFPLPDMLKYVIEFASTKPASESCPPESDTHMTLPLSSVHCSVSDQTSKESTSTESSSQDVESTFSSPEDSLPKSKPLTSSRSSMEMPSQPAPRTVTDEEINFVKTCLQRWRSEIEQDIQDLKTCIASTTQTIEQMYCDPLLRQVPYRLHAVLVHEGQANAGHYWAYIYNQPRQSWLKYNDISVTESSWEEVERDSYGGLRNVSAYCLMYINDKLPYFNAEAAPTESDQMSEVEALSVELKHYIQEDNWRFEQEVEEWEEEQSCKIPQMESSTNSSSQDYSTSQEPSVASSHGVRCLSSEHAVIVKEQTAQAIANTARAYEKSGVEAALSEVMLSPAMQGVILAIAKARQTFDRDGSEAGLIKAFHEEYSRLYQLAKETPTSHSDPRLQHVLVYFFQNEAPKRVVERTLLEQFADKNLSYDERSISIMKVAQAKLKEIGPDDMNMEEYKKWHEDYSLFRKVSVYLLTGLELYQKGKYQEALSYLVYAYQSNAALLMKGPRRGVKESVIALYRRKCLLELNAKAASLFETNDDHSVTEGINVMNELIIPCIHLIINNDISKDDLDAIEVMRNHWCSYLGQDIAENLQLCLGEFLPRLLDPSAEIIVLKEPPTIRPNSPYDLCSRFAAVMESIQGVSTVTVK
Outline: as §1

Measured: log2 ratio of Biotin-Ahx-Ub-VS probe labelling

O=C(CCl)N1CCC[C@@H]1c1ccon1
inactive: USP19 -0.377 | USP22 -0.153 | USP24 -0.653 | USP25 -0.618 | USP28 -0.64
